# In paper PMC4336329 (PLoS ONE, 2015):
# Hit rate of the full screen: of about 310,000 compounds, about 14,000 (4.5%) showed an effect of 50% or more. The effect is printed as a negative number. Shown is part of a subset that was picked to be rich in strong results.
# Biological target: human ether-à-go-go-related gene (hERG) potassium channel (human, UniProt Q12809)
# Experiment: primary screen, population patch clamp on CHO cells stably expressing hERG; higher = less effect of the substance
# 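Note: peak tail current of the secondary pulse compared with the same well before compound.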
# human ether-à-go-go-related gene (hERG) potassium channel, sequence (Q12809 whole entry, looked up): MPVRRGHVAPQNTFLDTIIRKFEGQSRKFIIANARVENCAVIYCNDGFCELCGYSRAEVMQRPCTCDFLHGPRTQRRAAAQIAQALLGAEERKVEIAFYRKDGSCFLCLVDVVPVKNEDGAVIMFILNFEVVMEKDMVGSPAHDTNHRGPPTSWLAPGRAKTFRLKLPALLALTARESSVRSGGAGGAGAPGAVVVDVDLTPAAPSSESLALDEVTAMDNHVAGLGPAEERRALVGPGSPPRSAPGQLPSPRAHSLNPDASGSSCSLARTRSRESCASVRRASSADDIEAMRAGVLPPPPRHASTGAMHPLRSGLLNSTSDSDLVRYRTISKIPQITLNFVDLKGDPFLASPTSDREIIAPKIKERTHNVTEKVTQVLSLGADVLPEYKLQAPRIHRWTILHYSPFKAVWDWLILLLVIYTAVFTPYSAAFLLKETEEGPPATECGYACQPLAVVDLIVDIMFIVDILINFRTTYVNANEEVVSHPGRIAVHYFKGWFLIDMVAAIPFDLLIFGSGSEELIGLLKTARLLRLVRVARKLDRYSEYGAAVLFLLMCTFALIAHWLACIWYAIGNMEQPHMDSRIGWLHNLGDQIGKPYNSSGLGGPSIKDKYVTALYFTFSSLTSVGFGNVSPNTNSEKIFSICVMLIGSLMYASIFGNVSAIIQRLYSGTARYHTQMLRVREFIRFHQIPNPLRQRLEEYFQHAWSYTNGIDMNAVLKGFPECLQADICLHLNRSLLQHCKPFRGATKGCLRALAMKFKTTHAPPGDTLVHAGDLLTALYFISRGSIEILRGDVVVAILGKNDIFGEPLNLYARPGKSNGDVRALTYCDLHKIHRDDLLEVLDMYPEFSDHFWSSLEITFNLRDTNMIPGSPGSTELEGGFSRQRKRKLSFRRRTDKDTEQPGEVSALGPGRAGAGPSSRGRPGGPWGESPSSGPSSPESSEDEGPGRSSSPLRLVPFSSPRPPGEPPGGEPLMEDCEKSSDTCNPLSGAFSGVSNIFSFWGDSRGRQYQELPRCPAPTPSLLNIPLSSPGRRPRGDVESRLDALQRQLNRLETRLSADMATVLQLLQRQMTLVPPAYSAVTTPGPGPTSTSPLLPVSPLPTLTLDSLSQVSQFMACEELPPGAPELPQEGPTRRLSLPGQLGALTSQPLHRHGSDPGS
row,Compound,"hERG current change (%, negative = inhibition) at 10uM"
1,CCOC(=O)C1(Cc2ccccc2)CCCN(Cc2ccc(OCC)c(CO)c2)C1 (stereo not shown),-52.3%
2,Cc1ccc(S(=O)(=O)NC2=C(N3CCN(Cc4ccccc4)CC3)C(=O)c3ccccc3C2=O)cc1,-16.5%
3,Cc1onc(-c2ccccc2Cl)c1C(=O)N1CCC(C)CC1,4%
4,CCCN(Cc1nnc(-c2ccccc2Cl)o1)C(=O)COc1ccc(Cl)cc1,-60.5%
5,O=C(O)CCCC(=O)OCCCCc1cccs1,-2.23%
6,CCCN1CCN(C(=O)c2nn(-c3ccc(OC)cc3)c(=O)c3c2c2ccccc2n3C)CC1,-3.71%
7,O=C(COc1ccc(Cl)cc1)N1CCN(Cc2ccccc2)CC1,-32.9%
8,Fc1cccc(CCNCc2ccccn2)c1,-6.71%
9,O=C(O)CNC(=O)/C(=C\c1ccc2c(c1)OCO2)NC(=O)c1ccc(Br)cc1,8.77%
10,Cc1cc(C)c2c(CN3CCCCC3C)cc(=O)oc2c1.Cl (stereo not shown),13.9%
11,COc1ccc(-c2csc(CCn3nc(C)cc3C)n2)cc1,4.1%
12,O=c1[nH]c2ccc(NS(=O)(=O)c3ccc(Cl)cc3)cc2[nH]1,15.8%
13,OCCC1CN(Cc2ccc3nsnc3c2)CCN1CCc1ccccc1 (stereo not shown),-82.2%
14,CCSC1=N/C(=C\c2cccc(F)c2)C(=O)S1,10.4%
15,Cc1cc(C)c2c(=O)[nH]n(C3CCCCCC3)c2n1,23.5%
16,CCOC(=O)OC(C)OC1=C(C(=O)Nc2ccccn2)N(C)S(=O)(=O)c2ccccc21 (stereo not shown),16.1%
17,CCOc1ccc(S(=O)(=O)Nc2cccc(C(=O)N3CCN(C(C)=O)CC3)c2)cc1,-14.9%
18,COc1cccc(N2CCN(C(=O)c3cccnc3)CC2)c1,11.2%
19,COCc1[nH]nc2c1C(c1c(F)cccc1Cl)C(C#N)=C(N)O2 (stereo not shown),-3.01%
20,CC(NC(=O)c1cc([N+](=O)[O-])cc([N+](=O)[O-])c1)C1CC2CCC1C2 (stereo not shown),-7.55%
21,O=C(NC1CCCCCC1)C1CCN(S(=O)(=O)c2c(Cl)cccc2Cl)CC1,11.6%

row,Compound,"hERG current change (%, negative = inhibition) at 10uM"
1,Cc1ccccc1N1CCN(C(=O)c2ccccc2NC(=O)c2ccccc2C(=O)O)CC1,6.78%
2,O=C(NCc1ccc2c(c1)OCO2)C1(S(=O)(=O)c2ccccc2)CC1,13.4%
3,Cc1ccc(-c2nc(CS(=O)CC(=O)N3CCN(c4ncccn4)CC3)c(C)o2)cc1 (stereo not shown),-54.1%
4,CCCOc1cccc(NC(=O)c2c(-c3ccccc3)noc2C)c1,-8.81%
5,CN(C)CCP(=O)(c1ccccc1)c1ccccc1,13.4%
6,CSc1ccccc1NC(=O)CN1CCN(S(=O)(=O)c2ccccc2[N+](=O)[O-])CC1,-52.2%
7,Cc1cc(=O)[nH]c(COc2ccccc2)n1,17.2%
8,CCOc1cc(/C=N/NC(N)=O)cc(Br)c1OCC(=O)Nc1cccc2ccccc12,18.4%
9,Cc1ncc(CN2CCN(CCC(C)C)C(CCO)C2)s1 (stereo not shown),-20.1%
10,Cc1ccc(-c2nnc(SCC(=O)NNC(=O)COc3cccc4ccccc34)n2C)cc1,5.74%
11,Br.CCCn1c(=N)n(CC(=O)c2ccc([N+](=O)[O-])cc2)c2ccccc21,-78.5%
12,Cc1noc(C)c1COC(=O)CN(C)S(=O)(=O)c1ccc(Cl)cc1,-14.4%
13,O=C(OCC#Cc1c(COC(=O)c2ccccc2)nnn1Cc1ccccc1)c1ccccc1,5.67%
14,O=C(O)C1CCN(C(=O)c2ccco2)CC1,9.94%
15,CC(C)c1cc(CN2CCN(C3CCCC3)C(CCO)C2)[nH]n1 (stereo not shown),-5.93%
16,COc1ccc(C2CC(c3ccc(OC)c(OC)c3)=NN2C(=O)c2ccccc2)cc1 (stereo not shown),9.33%
17,C/C(=N/NC(=O)CCC(=O)Nc1ccc(Br)cc1)c1ccc(Br)cc1,12.7%
18,COc1ccc(NC(=S)N(CCO)Cc2ccccc2)cc1,2.34%
19,Cc1ccccc1CSc1nnnn1-c1ccc(C(N)=O)cc1,14.7%
20,O=C1NCC(COc2ccc([N+](=O)[O-])cc2)O1 (stereo not shown),-78.4%
21,COC(=O)c1cc2oc(C)cc2n1CC(=O)N1CCCc2ccccc21,-11.9%

row,Compound,"hERG current change (%, negative = inhibition) at 10uM"
1,Cc1ccc(C)c(NC(=O)C(c2ccccc2)N2CCOCC2)c1 (stereo not shown),-10.6%
2,COc1ccc(C(=O)Nc2ccc(Cl)cn2)cc1S(=O)(=O)N1CCCC1,-48%
3,CCOC(=O)/C(=C/c1ccc(F)cc1)NC(C)=O,-7.91%
4,COc1ccc(C(=O)C2CCCN(C3CSCCSC3)C2)c(OC)c1 (stereo not shown),-43.6%
5,Cc1ccc(S(=O)(=O)NNC(=O)C(O)(c2ccccc2)c2ccccc2)cc1,1.02%
6,CN1CCC(N(C)C(=S)Nc2ccc(F)cc2)CC1,21.3%
7,CC1CCCCC12NC(=O)N(Cn1nnc3ccccc3c1=O)C2=O (stereo not shown),-17.2%
8,CCNc1nc(NCC)n2c(SCc3ccc(F)cc3)nnc2n1,-20.1%
9,CC(=O)c1cnc(Oc2cc(Cl)ccc2Cl)nc1C,0.763%
10,O=C(CCn1cccn1)N1CCCC(N2CCN(c3cccc(C(F)(F)F)c3)CC2)C1 (stereo not shown),-53.6%
11,CC(=O)N1CCN(c2ncnc3sc(-c4ccccc4)cc23)CC1,-44.4%
12,COC(=O)C1=C(N)Oc2cc(C)n(CCCn3ccnc3)c(=O)c2C1c1ccc(Cl)cc1 (stereo not shown),-59.8%
13,CCC(=O)N1CCN(c2nc(-c3ccc(Cl)cc3)cs2)CC1,-25%
14,COC(=O)C1=CN(Cc2ccccc2)C=C(C(=O)OC)C1c1cc(F)ccc1F,-12.6%
15,CCN(CC)c1ccc(S(=O)(=O)N(CC)CC)cc1NC(=O)C1CCCC1,-13.6%
16,Nc1c(Cl)cc(C(=O)c2c3ccc([N+](=O)[O-])cc3[n+]([O-])n2CCC[NH3+])cc1Cl.O=C([O-])C(F)(F)F,-43.5%
17,O=C(N/C(=C/c1ccc2c(c1)OCO2)C(=O)N1CCOCC1)c1cccs1,9.12%
18,O=c1cc2c(nn1Cc1ccc(F)cc1)-c1ccccc1CC2,-61.3%
19,CCC(CC)C(=O)NCCc1cc2c(C)ccc(C)c2[nH]c1=O,2.39%
20,O=C(NCCc1ccccc1)C1CCN(S(=O)(=O)c2cccc3nonc23)CC1,-10.5%
21,O=C(Nc1ccccc1N1CCN(C(=O)c2ccc(Cl)cc2)CC1)c1ccc2c(c1)OCO2,-46.8%

row,Compound,"hERG current change (%, negative = inhibition) at 10uM"
1,COCC(=O)Nc1c(C(=O)N2CCCC2)oc2ccccc12,1.46%
2,COc1ccc(CN(C)C(=S)Nc2ccc(OC(F)F)cc2)cc1,-58.9%
3,Cc1ccc(-n2cc(CNC(C)Cn3cncn3)c(-c3ccc(F)cc3)n2)cc1 (stereo not shown),-60.7%
4,Cc1cccc(CN2CCN(CC(=O)NCCCN3CCN(c4ccc(F)cc4)CC3)C2=O)c1,-69.8%
5,CCN(CC)S(=O)(=O)c1cccc(NC(=O)c2cccc(S(=O)(=O)N3CCCC3)c2)c1,-80.8%
6,O=C(CN1CCCCC1)Nc1ccccc1-c1ccccc1,-9.07%
7,O=C1NCCCc2nc(Oc3ccccc3)sc21,0.239%
8,CCOC(=O)CN(C)Cc1cn[nH]c1-c1ccc2cc(OC)ccc2c1,-5.34%
9,CCN(CC)C(=O)Oc1ccc2c(=O)c(-c3ccc(OC)cc3)c(C)oc2c1,-35.8%
10,O=C(CCCn1c(SCc2cccc([N+](=O)[O-])c2)nc2ccccc2c1=O)NCC1CCCO1 (stereo not shown),-59.7%
11,COc1cccc(CNC(=O)C2CCN(S(=O)(=O)N3CCC(C)CC3)CC2)c1,-3.44%
12,COC(=O)C1=C(N)Oc2cc(C)n(CC3CCCO3)c(=O)c2C1c1ccc(Cl)cc1 (stereo not shown),-8.41%
13,CCCOc1ccc(C(C)=O)cc1CC(C(=O)OCC)C(=O)OCC,1.47%
14,CN1CCN(S(=O)(=O)c2ccc(NC(=S)NC(=O)C(C)(C)C)cc2)CC1,1.03%
15,CC1CCCN(C(=O)c2nn(C)c3c2CSc2ccccc2-3)C1 (stereo not shown),-11.7%
16,COCCCN(C(=S)Nc1cccc(Cl)c1)C(C)c1ccncc1 (stereo not shown),-17.3%
17,CC(CC(=O)N(C)c1c(N)n(Cc2ccccc2)c(=O)[nH]c1=O)c1ccccc1 (stereo not shown),-23.3%
18,CCOc1cccc(CNCCO)c1OCc1ccc(Cl)cc1.Cl,-53.2%
19,COCC(=O)N=Nc1c(O)[nH]c2ccccc12,-5.52%
